# Values joined by “and” are separate entries in the source; they are usually repeats but may differ in a detail not shown here. Identical values can stand only once. Some structures have more than one record in an assay (separate samples or runs), and their calls can disagree. Active and inactive are the calls of the source. Unless noted, no rule for the calls is given here.
# What was measured:
# [1] = compounds altering viability of human ES cells (AID 493140); conditions: human embryonic stem cell survival screen; stronger effect = higher value;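 also: cells exposed to compounds for four days before counting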
# [2] = viability loss with induced miR-34 in A549 – imaging, A549 dox-inducible miR-34, nuclei and caspase counts, primary screen (AID 1347080;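 active = compounds whose cell count with miR-34 switched on is under 0.7 times the count with it off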); conditions: A549 miR-34 inducible, Hoechst nuclei count, 48 h
# [3] = chitosan synthesis blockers in C. neoformans – flow cytometry, Cibacron Brilliant Red staining (AID 1347148); conditions: Cryptococcus neoformans chitosan, stronger effect = lower value; at 10 µM unless noted;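 also: compound exposure lasted three days at 37 degrees C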
# [4] = compounds altering circadian rhythm period length – cell-based, LOPAC library, luminescence reporter (AID 2774); conditions: circadian reporter cells, at 7 µM, actives lie on both sides;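 also: values are relative to mean of DMSO wells on each plate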
# [5] = P. berghei load reduction in hepatocytes – cell-based, HepG2, luciferase luminescence, HepG2 viability, primary screen (AID 624349; in the data active = parasite load remaining mostly below about 12%, no sharp cut-off; inactive = mostly above about 10%;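 also: 100% = mean of DMSO negative control wells on the same plate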); conditions: P. berghei liver stage in HepG2, luciferase luminescence, concentration not given here; parasite load remaining: stronger effect = lower value; viability: measured here: HepG2 viability without parasites
# [6] = test system: Hepatitis C virus NS3 helicase; test: blockers of NS3h binding to ssDNA – biochemical, fluorescence polarization, LOPAC1280 library, primary screen (AID 687035; in the data active = inhibition above about 37%); conditions: Purified HCV NS3 helicase, Cy5-dT15 ssDNA binding fluorescence polarization; stronger effect = higher value; concentration not given here
# [7] = compounds altering Cy5-DNA-NS3h complex signal – biochemical, LOPAC1280, artefact control for HCV NS3 helicase inhibitor project (AID 687037); conditions: Cy5-DNA-NS3h complex fluorescence interference counterscreen
# [8] = blockers of cellular phospholipid synthesis – cell-based, LOPAC library, screen 4, primary screen (AID 1347384); conditions: animal cells, phospholipid biosynthesis inhibition screen; at 10 µM
# [9] = MELAS cybrid and Rieske KO viability enhancers – cell-based, MELAS cybrids, Rieske KO mouse fibroblasts, CellTiter-Glo, primary screen (AID 1508586;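 active = mean z-score across replicates of 1.96 or higher in either the MELAS or the Rieske mutant cell line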;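 also: z relative to plate mean and SD of compound and empty wells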); conditions: low glucose
# [10] = galactose survival enhancers in mitochondrial complex I cybrids – cell-based, galactose medium, ATP luminescence, primary screen (AID 1645843;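 active = z-score of at least 1.8 in each of two replicates, scored against plate mean and spread of sample wells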;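 also: positive z means more ATP and so rescue of galactose-driven cybrid death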); conditions: complex I mutant cybrid cells, 72 h, stronger effect = higher value
# [11] = compounds altering HSF1 focus formation in cells – imaging, Selleck Cancer Library (AID 1347162; in the data active = plate-normalised HSF1 focus index below about 0.46); conditions: human cells, HSF1 nuclear foci imaging, at 10 µM; SSMD: measured here: HSF1 foci SSMD mean; cell count: measured here: cell number; plate-normalised HSF1 focus index: stronger effect = lower value
# [12] = stronger effect = lower value, cell number ratio, induced over uninduced
# [13] = measured here: relative caspase fold change +Dox/-Dox
# [14] = measured here: total cells with miR-34 induction, stronger effect = lower value
# [15] = measured here: total cells without miR-34 induction
# [16] = MELAS cybrid survival, CellTiter-Glo 48 h, stronger effect = higher value
# [17] = Rieske KO mouse fibroblast survival, CellTiter-Glo 72 h
smiles,measurement,setting,value
CCCCC/C=C\C/C=C\C/C=C\CCCCC(=O)O,survival,[1],76.5 (inactive)
same,fold change,[2]; [12],0.948 (inactive) and 1.06 (inactive)
same,fold change,[2]; [13],1.2 and 0.96
same,cell count,[2]; [14],5680 and 5970
same,cell count,[2]; [15],5990 and 5660
same,fold fluorescence,[3],4.86 (inactive)
CCCCC/C=C/C=C1/C(=O)C=C[C@@H]1C/C=C\CCCC(=O)O,survival,[1],82.2 (inactive)
same,fold change,[2]; [12],1.04 (inactive) and 0.838 (inactive) and 1.58 (inactive)
same,fold change,[2]; [13],1.45 and 1.36 and 1.03
same,cell count,[2]; [14],5600 and 6330 and 6250
same,cell count,[2]; [15],5380 and 7550 and 3960
same,fold fluorescence,[3],6.54 (inactive)
CCCCCCCCC#CCC#CCC#CCCCC(=O)O,survival,[1],97.9 (inactive)
same,fold change,[2]; [12],0.872 (inactive) and 1.12 (inactive)
same,fold change,[2]; [13],1.12 and 0.534
same,cell count,[2]; [14],5490 and 6070
same,cell count,[2]; [15],6300 and 5430
same,fold fluorescence,[3],6.11 (inactive)
CCCCC/C=C\C/C=C\CCCCCCCC(=O)O,survival,[1],55.7 (inactive)
same,fold change,[2]; [12],0.973 (inactive) and 1.02 (inactive)
same,fold change,[2]; [13],1.17 and 0.947
same,cell count,[2]; [14],6220 and 5980
same,cell count,[2]; [15],6400 and 5840
same,fold fluorescence,[3],4.86 (inactive)
COc1ccc(C(=O)NCc2cccnc2)cc1C(=O)NCc1cccnc1,period change,[4],-0.05 h (inactive)
same,survival,[1],25.1 (inactive)
same,parasite load remaining,[5],27.2% (inactive) and 91.5% (inactive) and 35% (inactive)
same,viability,[5],71% and 87.7% and 69.5%
same,inhibition,[6],-2% (inactive)
same,fluorescence ratio (interference),[7],1 (inactive)
same,fold change,[2]; [12],0.938 (inactive) and 0.931 (inactive) and 0.857 (inactive)
same,fold change,[2]; [13],1.32 and 2 and 1.31
same,cell count,[2]; [14],10400 and 9270
same,cell count,[2]; [15],11100 and 9960 and 10800
same,outcome,[8],inactive
same,z-score,[9]; [16],0.681 (inactive) and 0.373 (inactive)
same,z-score,[9]; [17],0.414 and 0.0826
same,z-score,[10],0.09 (inactive) and 0.34 (inactive)
CC/C=C\C/C=C\C/C=C\CCCCCCCC(=O)O,survival,[1],92.8 (inactive)
same,fold change,[2]; [12],0.97 (inactive) and 0.988 (inactive)
same,fold change,[2]; [13],1.3 and 0.691
same,cell count,[2]; [14],6070 and 5710
same,cell count,[2]; [15],6250 and 5780
same,fold fluorescence,[3],4.4 (inactive)
COc1ccccc1N1CCN(CCCCNC(=O)c2ccc3ccccc3c2)CC1,period change,[4],0.185 h (inactive)
same,parasite load remaining,[5],110% (inactive) and 55% (inactive)
same,viability,[5],97.7% and 74.2%
same,inhibition,[6],-1% (inactive)
same,fluorescence ratio (interference),[7],1 (inactive)
same,fold change,[2]; [12],1.04 (inactive) and 0.819 (inactive)
same,fold change,[2]; [13],1.41 and 1.7
same,cell count,[2]; [14],7170 and 7370
same,cell count,[2]; [15],6900 and 9000
same,outcome,[8],inactive
same,z-score,[9]; [16],-0.843 (inactive)
same,z-score,[9]; [17],0.134
same,z-score,[10],-0.51 (inactive)
CCCCC[C@H](O)/C=C/[C@H]1C(=O)C=C[C@@H]1C/C=C\CCCC(=O)O,survival,[1],86.8 (inactive)
same,fold change,[2]; [12],0.937 (inactive) and 0.931 (inactive)
same,fold change,[2]; [13],1.17 and 1.23
same,cell count,[2]; [14],6120 and 6100
same,cell count,[2]; [15],6540 and 6550
same,fold fluorescence,[3],4.57 (inactive)
CC(C)(C)[C@]1(O)CCN2C[C@H]3c4ccccc4CCc4cccc(c43)[C@@H]2C1,period change,[4],0.045 hour (inactive) and 0.1 hour (inactive)
same,parasite load remaining,[5],63.7% (inactive)
same,viability,[5],156%
same,inhibition,[6],0% (inactive) and -5% (inactive)
same,fluorescence ratio (interference),[7],1 (inactive)
same,fold change,[2]; [12],1.18 (inactive) and 1.07 (inactive) and 0.945 (inactive)
same,fold change,[2]; [13],1.07 and 1.2 and 1.29
same,cell count,[2]; [14],6310 and 6160 and 8940
same,cell count,[2]; [15],5360 and 5740 and 9460
same,outcome,[8],inactive
same,z-score,[9]; [16],0.22 (inactive)
same,z-score,[9]; [17],-0.23
same,z-score,[10],-1.48 (inactive) and -1.34 (inactive) and -0.325 (inactive)
CC/C=C\C/C=C\C/C=C\C/C=C\C/C=C\C/C=C\CCC(=O)O,survival,[1],81.3 (inactive)
same,fold change,[2]; [12],0.965 (inactive) and 0.982 (inactive)
same,fold change,[2]; [13],0.949 and 0.678
same,cell count,[2]; [14],5660 and 5960
same,cell count,[2]; [15],5860 and 6070
same,fold fluorescence,[3],4.24 (inactive)
CCCCC/C=C\C/C=C\CCCCCCCCCC(=O)O,survival,[1],74.2 (inactive)
same,fold change,[2]; [12],0.992 (inactive) and 1.02 (inactive)
same,fold change,[2]; [13],0.988 and 0.888
same,cell count,[2]; [14],6110 and 5920
same,cell count,[2]; [15],6160 and 5820
same,fold fluorescence,[3],3.91 (inactive)
CCCCCCCCCCCCC/C=C/[C@@H](O)[C@H](CO)N(C)C,survival,[1],80.2 (inactive)
same,fold change,[2]; [12],1.08 (inactive) and 0.933 (inactive)
same,fold change,[2]; [13],1.39 and 1.34
same,cell count,[2]; [14],5480
same,cell count,[2]; [15],5090 and 5880
same,fold fluorescence,[3],6.79 (inactive)
Nc1ccc2ncnc(NCCc3ccc(Oc4ccccc4)cc3)c2c1,parasite load remaining,[5],1.5% (active)
same,viability,[5],70.6%
same,fold change,[2]; [12],0.738 (inactive) and 0.708 (inactive) and 0.683 (active)
same,fold change,[2]; [13],1.4 and 1.31 and 3.23
same,cell count,[2]; [14],2180 and 3030 and 5480
same,cell count,[2]; [15],2950 and 4280 and 8020
same,SSMD,[11],-5.88
same,cell count,[11],2600
same,plate-normalised HSF1 focus index,[11],0.65 (inactive)
same,z-score,[9]; [16],-0.305 (inactive)
same,z-score,[9]; [17],-0.135
CC/C=C\C/C=C\C/C=C\C/C=C\C/C=C\CCCC(=O)O,survival,[1],106 (inactive)
same,fold change,[2]; [12],0.976 (inactive) and 0.979 (inactive)
same,fold change,[2]; [13],0.982 and 0.878
same,cell count,[2]; [14],5680 and 5960
same,cell count,[2]; [15],5820 and 6080
same,fold fluorescence,[3],4.6 (inactive)

# From PubChem BioAssay
